Results as given in PubChem BioAssay (EPA / NIEHS).
Values joined by “and” are separate entries in the source; they are usually repeats but may differ in a detail not shown here. Identical values can stand only once. More than one record can exist for a structure, and the calls need not agree. Active and inactive are the calls of the source. How the source made its calls: active means hit-call score of the fitted dose curve at least 0.9, where 1 is the maximum; inactive means score below 0.9.

Read-out: not listed separately
Assay: BSK_SAg_PBMCCytotoxicity: PBMC Cytotoxicity Assessment in the BioMAP Diversity Plus: SAg Assay (AID 2283093);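 further: PBMC viability measured as Alamar Blue reduction fluorescence at 546/580 nm; fitted both ways against DMSO so a hit may be loss or gain of signal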;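 on AC50: PBMC superantigen activated with SEB plus TSST-1 one hour after compound addition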
Conditions: primary human HUVEC with PBMC
Outline: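 Human umbilical vein endothelial cells co-cultured with PBMC; PBMC (75,000/well) pre-treated with compound 1 h, then activated with SEB and TSST-1 (20 ng/mL final each) for 90 h. Alamar Blue added 6 h, fluorescence 546/580 nm; bidirectional fit versus DMSO.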
With `CCCCCCCCCCCCCCCO` the AC50 was 30.7 µM (active).
With `O=c1n(CC2CO2)c(=O)n(CC2CO2)c(=O)n1CC1CO1` (centres undefined) the outcome was “inactive”.
For `CC(=O)OC[C@H]1O[C@@](COC(C)=O)(O[C@H]2O[C@H](COC(C)=O)[C@@H](OC(C)=O)[C@H](OC(C)=O)[C@H]2OC(C)=O)[C@@H](OC(C)=O)[C@@H]1OC(C)=O`, the outcome was “inactive”.
For `CCn1nc(Cc2ccccc2)cc1C1CCN(C[C@H]2C[C@H](N(C)[C@@H](C(=O)O)C(C)C)C[C@@H]2c2cccc(F)c2)CC1`, the outcome was “inactive”.
For `CC1(C)C(=O)N(Br)C(=O)N1Br`, the outcome was “inactive”.
With `CCCCC(CC)COC(=O)CCCCCCCCC(=O)OCC(CC)CCCC` (centres undefined) the outcome was “inactive”.
For `Clc1nc(Cl)c(Cl)c(Cl)c1Cl`, the outcome was “inactive”.
In the case of `CCCCCCCCCCCCc1ccccc1`, the outcome was “inactive”.
In the case of `COC(=O)c1ccccc1O`, the outcome was “inactive”.
In the case of `Cc1ccc(O)cc1`, the outcome was “inactive”.
In the case of `CC(C)CCO`, the outcome was “inactive”.
In the case of `CC(C)=CCC/C(C)=C/CO`, the outcome was “inactive”.
For `CC(C)CCCCCCOC(=O)c1ccc(C(=O)OCCCCCCC(C)C)c(C(=O)OCCCCCCC(C)C)c1`, the outcome was “inactive”.
For `C1=CCCC=CCCC=CCC1`, the outcome was “inactive”.
In the case of `CC[C@H]1OC(=O)[C@H](C)[C@@H](O[C@H]2C[C@@](C)(OC)[C@@H](O)[C@H](C)O2)[C@H](C)[C@@H](O[C@@H]2O[C@H](C)C[C@H](N(C)C)[C@H]2O)[C@](C)(O)C[C@@H](C)C(=O)[C@H](C)[C@@H](O)[C@]1(C)O`, the outcome was “inactive”.
In the case of `O=C(O)CCN(C1(C(=O)NO)CCCC1)S(=O)(=O)c1ccc(Oc2ccc(F)cc2)cc1`, the outcome was “inactive”.
For `CC/C(=C\C(=N/O)C(N)=O)C(C)[N+](=O)[O-]` (centres undefined), the outcome was “inactive”.
With `C=CC(=C)CCC=C(C)C` the outcome was “inactive”.
For `Cc1ccc(S(=O)(=O)O)cc1C`, the outcome was “inactive”.
In the case of `CCCN(C1CCN(C(=O)C2CCNCC2)CC1)[C@@H]1CCc2ccc(OC)cc2C1`, the outcome was “inactive”.
For `COCCOCCOCCOC`, the outcome was “inactive”.
With `CCCCCCCCO` the outcome was “inactive”.
In the case of `CCC(C)(C)C(=O)O[C@H]1C[C@@H](C)C=C2C=C[C@H](C)[C@H](CC[C@@H]3C[C@@H](O)CC(=O)O3)[C@H]21`, the AC50 was 25.1 µM (active).
In the case of `C1N2CN3CN1CN(C2)C3`, the outcome was “inactive”.
For `CC(=O)c1ccc2c(c1)[C@H](NC(=O)c1ccc(F)cc1)[C@@H](O)C(C)(C)O2`, the outcome was “inactive”.
In the case of `COC(=O)CC(=O)OC`, the outcome was “inactive”.
For `O=C(CCCCCCCCc1cccnc1)N1CCC(C=C(c2ccccc2)c2ccccc2)CC1`, the AC50 was 10.3 µM (active).
In the case of `Cn1cnc([N+](=O)[O-])c1Sc1ncnc2nc[nH]c12`, the AC50 was 13.7 µM (active) and the outcome was “inactive”.
In the case of `O=C1OC(=O)C2C3C=CC(C3)C12` (centres undefined), the outcome was “inactive”.

Read-out: Interleukin-8 (IL8), CXCL8 (gene 3576)
Assay: BSK_SAg_IL8: BioMAP Diversity Plus: SAg Assay for Interleukin-8 (IL8) Biomarker Activity (AID 2283094)
Conditions: primary human HUVEC with PBMC; actives raise or lower the signal
Outline: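 In this co-culture of human umbilical vein endothelium with peripheral blood mononuclear cells, IL-8 is assayed by ELISA at 24 h. DMSO serves as baseline for bidirectional curve fitting.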
For `CCCCCCCCCCCCCCCO`, the AC50 was 28.6 µM (active).
With `O=c1n(CC2CO2)c(=O)n(CC2CO2)c(=O)n1CC1CO1` (centres undefined) the AC50 was 20 µM (active).
In the case of `CC(=O)OC[C@H]1O[C@@](COC(C)=O)(O[C@H]2O[C@H](COC(C)=O)[C@@H](OC(C)=O)[C@H](OC(C)=O)[C@H]2OC(C)=O)[C@@H](OC(C)=O)[C@@H]1OC(C)=O`, the outcome was “inactive”.
In the case of `CCn1nc(Cc2ccccc2)cc1C1CCN(C[C@H]2C[C@H](N(C)[C@@H](C(=O)O)C(C)C)C[C@@H]2c2cccc(F)c2)CC1`, the outcome was “inactive”.
For `CC1(C)C(=O)N(Br)C(=O)N1Br`, the outcome was “inactive”.
For `CCCCC(CC)COC(=O)CCCCCCCCC(=O)OCC(CC)CCCC` (centres undefined), the outcome was “inactive”.
For `Clc1nc(Cl)c(Cl)c(Cl)c1Cl`, the AC50 was 14.4 µM (active).
With `CCCCCCCCCCCCc1ccccc1` the outcome was “inactive”.
In the case of `COC(=O)c1ccccc1O`, the outcome was “inactive”.
In the case of `Cc1ccc(O)cc1`, the outcome was “inactive”.
With `CC(C)CCO` the outcome was “inactive”.
With `CC(C)=CCC/C(C)=C/CO` the outcome was “inactive”.
For `CC(C)CCCCCCOC(=O)c1ccc(C(=O)OCCCCCCC(C)C)c(C(=O)OCCCCCCC(C)C)c1`, the outcome was “inactive”.
For `C1=CCCC=CCCC=CCC1`, the outcome was “inactive”.
With `CC[C@H]1OC(=O)[C@H](C)[C@@H](O[C@H]2C[C@@](C)(OC)[C@@H](O)[C@H](C)O2)[C@H](C)[C@@H](O[C@@H]2O[C@H](C)C[C@H](N(C)C)[C@H]2O)[C@](C)(O)C[C@@H](C)C(=O)[C@H](C)[C@@H](O)[C@]1(C)O` the outcome was “inactive”.
For `O=C(O)CCN(C1(C(=O)NO)CCCC1)S(=O)(=O)c1ccc(Oc2ccc(F)cc2)cc1`, the outcome was “inactive”.
For `CC/C(=C\C(=N/O)C(N)=O)C(C)[N+](=O)[O-]` (centres undefined), the outcome was “inactive”.
With `C=CC(=C)CCC=C(C)C` the outcome was “inactive”.
For `Cc1ccc(S(=O)(=O)O)cc1C`, the outcome was “inactive”.
In the case of `CCCN(C1CCN(C(=O)C2CCNCC2)CC1)[C@@H]1CCc2ccc(OC)cc2C1`, the outcome was “inactive”.
In the case of `COCCOCCOCCOC`, the outcome was “inactive”.
For `CCCCCCCCO`, the outcome was “inactive”.
With `CCC(C)(C)C(=O)O[C@H]1C[C@@H](C)C=C2C=C[C@H](C)[C@H](CC[C@@H]3C[C@@H](O)CC(=O)O3)[C@H]21` the AC50 was 0.149 µM (active).
With `C1N2CN3CN1CN(C2)C3` the outcome was “inactive”.
With `CC(=O)c1ccc2c(c1)[C@H](NC(=O)c1ccc(F)cc1)[C@@H](O)C(C)(C)O2` the outcome was “inactive”.
For `COC(=O)CC(=O)OC`, the outcome was “inactive”.
With `O=C(CCCCCCCCc1cccnc1)N1CCC(C=C(c2ccccc2)c2ccccc2)CC1` the AC50 was 6.46 µM (active).
For `Cn1cnc([N+](=O)[O-])c1Sc1ncnc2nc[nH]c12`, the AC50 was 12.9 µM (active) and 12.6 µM (active) and 9.23 µM (active).
With `O=C1OC(=O)C2C3C=CC(C3)C12` (centres undefined) the outcome was “inactive”.
